From PubChem BioAssay (NCI)
This is part of a sample that, as a whole, favours compounds with a hit. Of some 79,000 tested, about 15% had one in any assay. Active and inactive are the calls of the source. Cut-off read from the data, not from the text of the source: active = growth inhibition above about 70%; inactive = the rest.

What was measured:
[1] = NCI Yeast Anticancer Drug Screen. Data for the rad50 strain (AID 155);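 note: 0% = growth of vehicle-only cultures of the same strain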; settings: S. cerevisiae rad50 strain growth inhibition; at 50.0 µM; stronger effect = higher value
How it was run: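 Inhibition values express reduced yeast growth in compound-treated cultures relative to vehicle-treated controls.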

[2] = NCI Yeast Anticancer Drug Screen. Data for the mec2-1 strain (AID 157); settings: S. cerevisiae mec2-1 strain, at 50.0 µM, stronger effect = higher value
How it was run: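 Test agents were screened against the mec2-1 yeast strain, with defined DNA repair or cell cycle alteration. Growth was scored as inhibition against vehicle-only controls.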

[3] = NCI Yeast Anticancer Drug Screen. Data for the sgs1 mgt1 strain (AID 161);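 note: 0% = growth of cultures given vehicle only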; settings: S. cerevisiae sgs1 mgt1 strain, at 50.0 µM, stronger effect = higher value
How it was run: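 Read-out: growth inhibition vs vehicle controls. Cells: mutant yeast strain deficient in DNA damage repair.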

[4] = NCI Yeast Anticancer Drug Screen. Data for the cln2 rad14 strain (AID 165);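 note: 0% = growth equal to vehicle treated cultures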; settings: S. cerevisiae cln2 rad14 strain, at 50.0 µM, stronger effect = higher value
How it was run: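 Growth of compound-exposed yeast (cln2 rad14 genotype) measured and expressed as inhibition relative to vehicle.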

[5] = NCI Yeast Anticancer Drug Screen. Data for the bub3 strain (AID 167); settings: S. cerevisiae bub3 mutant strain, at 50.0 µM, stronger effect = higher value
How it was run: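 Steps: expose the mutant yeast strain to compound; grow alongside vehicle-treated cultures; measure growth; express inhibition against the vehicle cultures.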

[6] = NCI Yeast Anticancer Drug Screen. Data for the mlh1 rad18 strain (AID 175); settings: S. cerevisiae mlh1 rad18 strain growth inhibition; at 50.0 µM; stronger effect = higher value
How it was run: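 In this whole-cell yeast screen, a strain with altered DNA damage repair is challenged with compound, and its growth is measured against matched vehicle-treated controls.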

Measured: growth inhibition

O=C(O)/C=C/C=C/c1ccc(Cl)cc1
inactive: [1] 7.25% | [2] 23.4% | [3] 4.3% | [4] -14% | [5] 10.4% | [6] -1.95%

CCCCCCC(=O)OC[n+]1ccc2c(C)c3[nH]c4ccc(OC)cc4c3c(C)c2c1
active: [1] 87% | [2] 91.2% | [3] 89.8% | [4] 88.7% | [5] 86% | [6] 91.1%

COc1ccc(C(=O)CC(=O)CCC(=O)Nc2cc(C)ccc2C)cc1
inactive: [1] -6.55% | [2] 5.2% | [3] 18.2% | [4] -7.75% | [5] 5.25% | [6] 25.1%

CCCCNC(=O)/C(=C\c1ccccc1)NC(C)=O
inactive: [1] 50.1% | [2] 12.1% | [3] 0.85% | [4] -8.45% | [5] 10.9% | [6] -14.2%

O=C(Oc1c([N+](=O)[O-])cc(-c2ccccc2)cc1[N+](=O)[O-])c1ccccc1
inactive: [1] 22.7% | [2] 18.1% | [3] 9.05% | [4] 13.1% | [5] 20.1% | [6] 35.6%

ClC[P+](c1ccccc1)(c1ccccc1)c1ccccc1
inactive: [1] 38.2% | [2] 19.3% | [3] 13.2% | [4] 11.6% | [5] 24.8% | [6] 33.4%

CCCCN(CCCC)CC(O)c1cc(OC)c2cc(Cl)cc(Cl)c2n1 (stereo unspecified)
active: [1] 99.5% | [2] 99.8% | [3] 99.8% | [4] 99.3% | [5] 99.2% | [6] 99.7%

COc1ccc(Br)cc1/C=N\NC(=O)c1ccccc1N(C)C
inactive: [1] -24.2% | [2] -11.6% | [3] -10.8% | [4] 6.6% | [5] -3.05% | [6] -4.25%

O=C(COc1ccccc1)OCCCl
inactive: [1] -7.8% | [2] -15.3% | [3] -15.4% | [4] -67.5% | [5] -25.8% | [6] -75.9%

Nc1nc2nc[n-]c2c(=O)[nH]1.[NH2-].[NH2-].[NH2-].[NH2-].[NH2-].[Ru+6]
inactive: [1] 20.6% | [2] 4.55% | [3] 4.9% | [4] 2.5% | [5] -5.8% | [6] -4.9%

COC(=O)c1cc(-c2ccccc2Cl)n2c(N)nnc2n1
inactive: [1] 21.6% | [2] -3.1% | [3] 32.6% | [4] -6.2% | [5] -20.3% | [6] 7.1%

CC(CS(=O)(=O)Cc1ccccc1)C(N)=O (stereo unspecified)
inactive: [1] -4.8% | [2] 38.1% | [3] 14.3% | [4] 30.1% | [5] -9.95% | [6] -17.1%

Cc1cn(CCCn2cnc3c(=O)[nH]cnc32)c(=O)[nH]c1=O
inactive: [1] -13.1% | [2] -22.1% | [3] -16.7% | [4] -3.15% | [5] -21.6% | [6] -3.25%

NNC(=O)/C(=C/c1ccc(Cl)cc1Cl)NC(=O)c1ccccc1
inactive: [1] 45% | [2] 35.3% | [3] 39.3% | [4] 60.4% | [5] 66.8% | [6] 54.5%

O=C(NCc1ccccc1)c1ccc([N+](=O)[O-])cc1
inactive: [1] -7.2% | [2] 13.8% | [3] 10.3% | [4] -44.2% | [5] 22.8% | [6] 11.7%

O=c1[nH]cnc2c1ncn2CCc1ccc([N+](=O)[O-])cc1[N+](=O)[O-]
inactive: [1] 3% | [2] -6.15% | [3] 9.4% | [4] -54.9% | [5] -15.1% | [6] -7.95%

COC(=O)c1ccccc1NN=Nc1ccccc1Cl
inactive: [1] 3.5% | [2] -17.7% | [3] -0.95% | [4] 8.3% | [5] 6.4% | [6] 11.1%

COc1cccc2c1C(c1ccc3ccccc3c1)OC2=O (stereo unspecified)
inactive: [1] -22.2% | [2] -11.4% | [3] -27.6% | [4] 12.8% | [5] -25.4% | [6] -15.5%

CC(C)=C=CC(C)(C)NS(=O)(=O)NC(C)(C)C=C=C(C)C
inactive: [1] 12.5% | [2] -9.85% | [3] 2.4% | [4] 3.35% | [5] -16.6% | [6] 8.35%

CCOC(=O)CNCc1cccc(Cl)c1
inactive: [1] 5.15% | [2] 28.4% | [3] 15.4% | [4] -0.8% | [5] 28.1% | [6] 24.2%

CC(C)CN1CC(=O)N2Cc3ccccc3CN2C(=O)C1
inactive: [1] -28.6% | [2] -10.2% | [3] -17.4% | [4] -4.95% | [5] -1.3% | [6] -2.5%

S=C=NCCCCCCCCCCCCN=C=S
active: [1] 94.4% | [2] 89.5% | [3] 94.2% | [5] 89.7% | [6] 94.7%
inactive: [4] 58.5%

N=C1C=CC2C(=Nc3ccccc3[N+]2=O)N1Cc1ccncc1 (stereo unspecified)
inactive: [1] -2.9% | [2] 1.3% | [3] -6% | [4] 1.45% | [5] 7.55% | [6] 22.8%

Cc1noc2cccc(O)c12
inactive: [1] 0.95% | [2] 12.6% | [3] 15.8% | [4] 10.9% | [5] 1.25% | [6] 34.6%

O=C(OCc1ccccc1CN1CCOCC1)c1cccc(Cl)c1
inactive: [1] 13.8% | [2] -1.55% | [3] 17.3% | [4] -0.05% | [5] -6.25% | [6] 7.35%

OC12c3ccccc3C1(N1CCOCC1)CCCCC21OCCCO1 (stereo unspecified)
inactive: [1] 12.7% | [2] -11.2% | [3] -17.6% | [4] 10.1% | [5] -23.5% | [6] -5.15%

CC(C)(C)c1ccc(OC(=O)NCCCCCCNC(=O)Oc2ccc(C(C)(C)C)cc2)cc1
inactive: [1] -5.65% | [2] 23.9% | [3] 4.8% | [5] -2.85% | [6] -8.5%
active: [4] 92.3%

COc1ccc(C(=O)C(C)CN2CCOCC2)cc1 (stereo unspecified)
inactive: [1] 68.1% | [2] 22.6% | [3] 40.5% | [4] 32.6% | [5] 52.8% | [6] 53.5%

N#C/C(=C\c1cccc(Cl)c1)C(=O)c1ccccc1
inactive: [1] 1.1% | [2] 11.3% | [3] -1.35% | [4] 13.1% | [5] 0.2% | [6] 33.2%

CCOc1c(N=Nc2ccc(Br)cc2)c(C)nn1C(N)=S
inactive: [1] -4.5% | [2] 33.9% | [3] 26.1% | [4] -0.3% | [5] 31.2% | [6] 45%

CCC1=CC(=O)C(CC)=CC1=O
inactive: [1] 3.05% | [2] 25.2% | [3] -2.15% | [4] -23.7% | [5] 1.95% | [6] 15.6%

COC(=O)C(=[N+]=[N-])C(=O)c1ccc([N+](=O)[O-])cc1
inactive: [1] 65.5% | [2] 23.9% | [3] 40.1% | [4] 41.8% | [5] 20.6% | [6] 42.3%

O=C1Cc2c([nH]c3ccccc23)-c2ccccc2N1
inactive: [1] 25.1% | [2] 13.9% | [3] 13.8% | [4] 5.05% | [5] 35.8% | [6] 21.1%

COc1cccc(-c2cc(=O)c3cc(Cl)cnc3[nH]2)c1
inactive: [1] 5.35% | [2] 2.7% | [3] 4.2% | [4] 31.1% | [5] 11.8% | [6] 5.1%

O=C(CCc1nnc2s/c(=C\c3ccccc3)c(=O)n12)Nc1cc(Cl)ccc1Cl
inactive: [1] -30.9% | [2] -1.6% | [3] -18.4% | [4] 16.4% | [5] 4.95% | [6] -1.45%

Nc1cc(Cl)cc2[nH]c(=O)c3cc(Cl)ccc3c12
inactive: [1] 39.8% | [2] 7.25% | [3] 13.6% | [4] 5.35% | [5] 17.2% | [6] 38%

CCC(=O)n1cc2ccc([N+](=O)[O-])cc2n1
inactive: [1] 1.35% | [2] 1.35% | [3] -4% | [4] -57.8% | [5] 13.2% | [6] -3.05%

NC(CSS(=O)(=O)O)=NCCSS(=O)(=O)O
inactive: [1] -20.4% | [2] -12.4% | [3] -3.45% | [4] 7.45% | [5] -2.4% | [6] 3.95%

Cn1cc(S(C)=O)c(=O)c2ccccc21 (stereo unspecified)
inactive: [1] 2.65% | [2] -1.6% | [3] -5.6% | [4] -13.9% | [5] 8.3% | [6] -2.35%

COc1ccc(C(=O)c2cc(OC)c(OC)c(OC)c2)cc1OC
inactive: [1] -21.9% | [2] -27.2% | [3] -13.8% | [4] 0.3% | [5] 7.45% | [6] -10.4%

COc1c(NC(=O)c2ccccc2Cl)cccc1[N+](=O)[O-]
inactive: [1] -1% | [2] 1.3% | [3] 13.8% | [4] -6.75% | [5] 16.9% | [6] 20.2%
